Results filed as inconclusive are left out. Values without a mark were called inactive. The source made the active and inactive calls. Calls follow the shape of the dose curve; as a rule, active = well fitted curve in the direction sought with a large enough effect; inconclusive = small, poorly fitted or top-dose-only effect, or another doubt; inactive = no such curve, though single readings can be large; an effect the other way counts as inactive or inconclusive.

Experiment [1] has as its target Retinal dehydrogenase 2 (Homo sapiens) (UniProt O94788). Put plainly: qHTS for Inhibitors of the Aldehyde Dehydrogenase Family (ALDH1A2) Confirmation screens (AID 2061314; also: potency is read from the fitted curve at half-maximal effect; nearly all actives have a fitted effect of over 65% in size). (qHTS replaces the single test concentration by a dilution series.)
Experiment [2] concerns the target Retinaldehyde dehydrogenase 3 (Homo sapiens) (UniProt P47895). Put plainly: qHTS for Inhibitors of the Aldehyde Dehydrogenase Family (ALDH1A3) Primary screen (AID 2061315).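 Also: plate controls were DMSO vehicle for no effect and reference inhibitor for full effect.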
Experiment [3] addresses Aldehyde dehydrogenase 1A1 (Homo sapiens) (UniProt P00352). Put plainly: qHTS for Inhibitors of the Aldehyde Dehydrogenase Family (ALDH1A1) Confirmatory screens (AID 2061316). Also: potency is read from the fitted curve at half-maximal effect; nearly all actives have a fitted effect of over 65% in size.
Experiment [4] can be described thus: BET inhibitor-based combinations targeting novel dependencies in MECOM-rearranged (r) AML: MV-4-11 cell line (AID 2202233). Also: nearly all actives have a fitted effect of over 45% in size. Also: potency is read from the fitted curve at half-maximal effect. Summed up:
(§1)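 Activity is given as area under the curve and as Z-AUC, mean-centred within each cell line. It comes from 11-point dose curves normalized to DMSO and empty wells. CellTiter-Glo luminescence was read after 48 hr drug exposure of 500 cells/well.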

A short description of experiment [5]: BET inhibitor-based combinations targeting novel dependencies in MECOM-rearranged (r) AML: OCI-AML3 cell line (AID 2202232). Also: nearly all actives have a fitted effect of over 35% in size. Also: potency is read from the fitted curve at half-maximal effect. The note with it: Potency: OCI-AML3 viability. Summed up:
(§2)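 Cells were plated at 500 per well and exposed to an 11-point dose series of each drug for 48 hr. Viability was measured by CellTiter-Glo luminescence, normalized to DMSO and empty-well controls, and summarized as AUC and per-cell-line Z-AUC.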

A short description of experiment [6]: BET inhibitor-based combinations targeting novel dependencies in MECOM-rearranged (r) AML: HNT-34 cell line (AID 2202234). Also: nearly all actives have a fitted effect of over 35% in size. Also: potency is read from the fitted curve at half-maximal effect. A digest of the protocol:
as §1

Experiment [7] is described as follows: BET inhibitor-based combinations targeting novel dependencies in MECOM-rearranged (r) AML: UCSD-AML1 cell line (AID 2202235). Also: nearly all actives have a fitted effect of over 40% in size. Also: potency is read from the fitted curve at half-maximal effect. Summed up: as §1
Experiment [8] can be described thus: BET inhibitor-based combinations targeting novel dependencies in MECOM-rearranged (r) AML: AML-191 cell line (AID 2202236; also: nearly all actives have a fitted effect of over 35% in size; also: potency is read from the fitted curve at half-maximal effect). Summed up:
as §2

Experiment [9] is described as follows: BET inhibitor-based combinations targeting novel dependencies in MECOM-rearranged (r) AML: AML-194 cell line (AID 2202237; also: nearly all actives have a fitted effect of over 40% in size; also: potency is read from the fitted curve at half-maximal effect). Summed up:
as §2

Experiment [10] in a line: BET inhibitor-based combinations targeting novel dependencies in MECOM-rearranged (r) AML: SET-2 cell line (AID 2202231). Also: nearly all actives have a fitted effect of over 35% in size. Also: potency is read from the fitted curve at half-maximal effect.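 As to viability: plate controls were DMSO treated cells for no effect and wells without cells for full effect.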 Particulars: SET-2 AML cells viability, CellTiter-Glo luminescence, 48 h; viability: active compounds read low, concentration not given here. Summed up: as §2
On the technique in general: Cellular ATP, detected with luciferase, serves as a proxy for viable cell number.

For experiment [11], the target named is Aldehyde dehydrogenase, mitochondrial (Homo sapiens) (UniProt P05091). The experiment is described as follows: qHTS for Inhibitors of the Aldehyde Dehydrogenase Family (ALDH2) Primary screen (AID 2061308).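 Also: plate controls were vehicle for no effect and reference inhibitor for full effect; nearly all actives have a fitted effect of over 55% in size.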

With `O=C(O)c1ccc(-n2cccc2/C=C2\SC(=O)N(Cc3ccc(Cl)cc3)C2=O)cc1`, the results for the Potency in experiment [1] and in experiment [3] were 17.8 µM (active) and 4 µM (active), respectively. Moreover, the Potency entry in [2] is “inactive”.

Turning to `O=c1c(O)c(-c2ccc(O)c(O)c2)oc2cc(O)ccc12`, the Potency in [4] is 2.63 µM (active).

As to `CN1CCC(=C2c3ccccc3CCc3sccc32)CC1`, the Potency in experiment [4] was 33.2 µM (active).

Consider `COc1ccc(-c2oc3c(CC=C(C)C)c(O)cc(O)c3c(=O)c2O)cc1`, for which the Potency result in experiment [5], in experiment [6], in [7], in experiment [8] and in [9] was “inactive” in each case.

With `CCOC(=O)[C@H](CCc1ccccc1)N[C@H]1CS[C@H](c2cccs2)CN(CC(=O)O)C1=O`, the Potency in [5] and in [4] was 20.9 µM (active) throughout. For the same compound, the Potency result in [7] was “inactive”.

The term viability denotes a read-out of living cells in per cent, often relative to untreated cells. On to `CNC(=O)[C@H](Cc1ccccc1)NC(=O)[C@H](CC(C)C)[C@H](CSc1cccs1)C(=O)NO`, for which, in experiment [10], the viability is 98.9%. For the same compound, the figures for the Potency in experiment [4] and in experiment [8] were 7.42 µM (active) and 13.2 µM (active), respectively. For the same compound, the Potency entry in [7] was “inactive”.

For `OC(c1cc(C(F)(F)F)nc2c(C(F)(F)F)cccc12)C1CCCCN1` (stereo not drawn), the Potency in experiment [10] was 26.3 µM (active); in experiment [5] it was 18.6 µM (active); in [4], 20.9 µM (active); in experiment [6], 23.5 µM (active); in experiment [9] it was 20.9 µM (active).

`O=C(Cc1cccc(OC(F)(F)F)c1)Nc1ccc(CCCCc2nnc(NC(=O)Cc3ccccn3)s2)nn1`: the Potency result in experiment [5] was “inactive”. Further, the results for the Potency in [7] and in [8] were 0.0209 µM (active) and 0.118 µM (active), respectively.

As to `CCCCCCCCCCCCCCCC(=O)O[C@H]1[C@@H](O)[C@@H](O)[C@@H]([C@H](NC(=O)[C@@H]2C[C@@H](CCC)CN2C)[C@H](C)Cl)O[C@@H]1SC`, in [10], the viability is 108%. Also, in experiment [4], the Potency is 16.6 µM (active).

With `NC(N)=NC(N)=NCCc1ccccc1`, the results for the Potency in experiment [10] and in experiment [5] were 13.2 µM (active) and 16.6 µM (active), respectively. The Potency entry in experiment [6], in experiment [7], in [8] and in experiment [9] was “inactive” each time.

For `O=C(O)C(=O)Nc1cccc(-c2nn[nH]n2)c1`, the viability in experiment [10] is 121%. Moreover, the Potency result in experiment [5], in [4], in [6], in experiment [7], in [8] and in [9] was “inactive” in each case.

For `CNC(=O)c1ccccc1Nc1nc(Nc2ccc(N3CCOCC3)cc2OC)ncc1Cl`, the Potency entry in experiment [11] was “inactive”. The Potency was 16.6 µM (active) in experiment [10]; 0.833 µM (active) in experiment [5]; 0.263 µM (active) in experiment [4]; 1.32 µM (active) in experiment [6]; 2.35 µM (active) in experiment [7].

Consider `CCCN[C@H]1CCc2nc(N)sc2C1`, for which the viability in [10] was 116%. For the same compound, the Potency result in [5], in experiment [6], in [7], in experiment [8] and in [9] was “inactive” in each case. In addition, the Potency in experiment [4] is 0.934 µM (active).

With `C[C@H](NC(=O)Cc1cc(F)cc(F)c1)C(=O)N[C@H](C(=O)OC(C)(C)C)c1ccccc1`, in [10], the viability is 118%. For the same compound, the Potency result in [5], in experiment [4], in experiment [7] and in [9] was “inactive” throughout.

Consider `CCCn1c(=O)c2[nH]c(C34CC5CC3C[C@@H](C5)C4)nc2n(CCC)c1=O`, for which, in [10], the viability was 109%. In addition, the Potency was 20.9 µM (active) in [4] and 16.6 µM (active) in experiment [8]. For the same compound, the Potency result in [7] and in experiment [9] was “inactive” in each case.

Turning to `C[C@]12CC[C@@H]3c4ccc(O)cc4C[C@@H](CCCCCCCCCS(=O)CCCC(F)(F)C(F)(F)F)[C@H]3[C@H]1CC[C@H]2O` (stereo partly drawn), the figures for the Potency in [10] and in [4] were 4.68 µM (active) and 9.34 µM (active), respectively. Moreover, the Potency result in [7] and in [9] was “inactive” throughout.

With `c1cc(CN2CCCNCCNCCCNCC2)ccc1CN1CCCNCCNCCCNCC1`, the viability in experiment [10] is 87.5%. Also, the Potency entry in experiment [5], in experiment [4], in [6], in experiment [7], in [8] and in experiment [9] was “inactive” in each case.

With `OCc1ccc(-c2ccc(-c3ccc(CO)s3)o2)s1`, the Potency entry in experiment [11] is “inactive”. Also, the Potency in experiment [5] is 18.6 µM (active); in experiment [4], 13.2 µM (active); in [8] it was 26.3 µM (active); in experiment [9], 26.3 µM (active).

As to `COc1c(C)c2c(c(O)c1C/C=C(\C)CCC(=O)OCCN1CCOCC1)C(=O)OC2`, the Potency in experiment [10] was 1.32 µM (active); in experiment [5], 1.32 µM (active); in experiment [4] it was 0.662 µM (active); in [7], 1.18 µM (active); in experiment [8], 1.32 µM (active).

With `CCC(=O)N1CCN(c2ccc(-n3c(=O)ccc4cnc5ccc(-c6cnc7ccccc7c6)cc5c43)cc2C(F)(F)F)CC1`, the activity change, negative = inhibition is -6.8% [at 11.2 µM] in experiment [11] and 3.25% [at 11.2 µM] in experiment [2]. For the same compound, in [7], the Potency is 0.0091 µM (active).

For the compound `Nc1cc(C(Cl)=C(Cl)Cl)c(S(N)(=O)=O)cc1S(N)(=O)=O`, the Potency result in experiment [5], in experiment [4], in experiment [6], in experiment [7], in experiment [8] and in experiment [9] was “inactive” in each case.

Source of the values: PubChem BioAssay (NCATS).
